# From ChEMBL document CHEMBL3433997, “St. Jude Leishmania screening dataset” (2016)
# Experiments:
# Format in all cases: functional
# [1] = molecular target: Solute carrier family 2, facilitated glucose transporter member 1 (Homo sapiens) (UniProt P11166); assay: ST_JUDE_LEISH: Cytotoxicity at 2uM final concentration against transgenic Leishmania Mexicana promastigotes LmGLUT1 that are glucose transport deficient and complemented with the human glucose transporter GLUT1. Activity is measured by DNA content using SYBR green in vitro
# Chain of Solute carrier family 2, facilitated glucose transporter member 1 (Homo sapiens) (P11166 whole entry): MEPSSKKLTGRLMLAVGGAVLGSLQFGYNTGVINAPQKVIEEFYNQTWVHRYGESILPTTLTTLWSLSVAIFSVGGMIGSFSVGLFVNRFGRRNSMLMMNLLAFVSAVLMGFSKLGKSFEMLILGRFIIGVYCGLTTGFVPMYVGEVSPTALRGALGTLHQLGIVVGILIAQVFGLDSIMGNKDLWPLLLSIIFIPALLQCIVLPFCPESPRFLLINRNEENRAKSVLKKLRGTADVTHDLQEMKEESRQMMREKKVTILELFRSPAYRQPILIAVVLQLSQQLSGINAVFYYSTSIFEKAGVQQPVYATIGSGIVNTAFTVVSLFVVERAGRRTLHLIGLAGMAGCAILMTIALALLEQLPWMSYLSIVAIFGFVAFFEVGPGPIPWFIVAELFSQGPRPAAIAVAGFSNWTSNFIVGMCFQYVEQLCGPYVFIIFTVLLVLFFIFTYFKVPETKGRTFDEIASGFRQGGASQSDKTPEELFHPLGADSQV
# [2] = molecular target: Hexose transporter 1 (Plasmodium falciparum) (UniProt O97467); assay: ST_JUDE_LEISH: Cytotoxicity at 2uM final concentration against transgenic Leishmania Mexicana promastigotes LmPfHT that are glucose transport deficient and complemented with the Plasmodium falciparum hexose transporter. Activity is measured by DNA content using SYBR green in vitro
# [3] = molecular target: Glucose transporter (Leishmania mexicana) (UniProt O61059); assay: ST_JUDE_LEISH: Cytotoxicity at 2uM final concentration against transgenic Leishmania Mexicana promastigotes LmGT2 that are glucose transport deficient and complemented with the L. Mexicana glucose transporter 2. Activity is measured by DNA content using SYBR green in vitro
Compound,inhibition [1] [%],inhibition [2] [%],inhibition [3] [%]
COc1cccc(CC(=O)NC2CCN(c3ccnc4cc(Cl)ccc34)C2)c1 (centres undefined),0.02,-0.46,1.48
C=CCN(c1ccc(OC)cc1)S(=O)(=O)c1ccc(Cl)c(C(=O)Nc2cccc(C#N)c2)c1,-1.28,4.89,4.17
COc1ccc(C2CCN(CCCCNC(=O)c3ccc(NC(=O)c4ccc(Cl)cc4)cc3)C2)c(OC)c1 (centres undefined),-0.08,0.01,0.7
O=C(/C=C/c1ccc(I)cc1)NCCCCCN1CCC(c2c[nH]c3ccccc23)CC1,3.43,1.79,2.95
COc1ccc(-c2cccc(NC(=O)c3ccc(Cl)cc3)c2)cc1CNC(C)C,3.8,2.1,-1.5
COc1ccc(C2CC(=O)C3=C(C2)NC(C)=C(C(=O)OC(C)C)C3c2ccc(O)cc2)cc1OC (centres undefined),8.55,8.07,5.45
COc1cc(OC)c2c(C)cc(NCCCn3ccnc3)nc2c1,2.59,3.68,0.88
Cc1ccc(S(=O)(=O)c2nc(S(=O)(=O)c3ccccc3)sc2NCC2CCCO2)cc1 (centres undefined),11.8,11.1,9.48
Fc1cccc(COc2ccc(Nc3ncnc4ccc(-c5nnc(C(F)(F)F)o5)cc34)cc2Cl)c1,4.63,4.57,1.46
c1cc(-c2ccc(CNC3CCOCC3)cc2)cc(-c2nc3ccccc3[nH]2)c1,-0.19,1.26,-2.46
COc1ccc2nccc([C@@H](O)CN3C4CCC3CC(NCc3ccc5c(n3)NC(=O)CS5)C4)c2n1 (some centres undefined),1.63,1.76,-2.06
Cc1ccc(Cn2ncc(N3CC(C)NC(C)C3)c(Cl)c2=O)cc1NC(=O)Nc1ccc(-c2ccccc2)cc1 (centres undefined),14.6,13.9,13.6
Cc1cc(N(C)CCCN2CCCCC2)nc(Nc2ccc(Cl)cc2)n1,0.51,2.38,2.88
COc1ccc(C2(CNCC(O)c3cccc([N+](=O)[O-])c3)CCCC2)cc1OC (centres undefined),2.7,4.72,3.66
N#Cc1cnc(Nc2ccc(Oc3ccccc3)cc2)nc1Nc1cccc(S(N)(=O)=O)c1,-0.14,5.38,5.25
CC(C)(C)C1CCc2onc(C(=O)Nc3cc(Cl)ccc3O)c2C1 (centres undefined),7.15,5.86,4.8
CN1CCN(CC(=O)Nc2cccc(-c3cccc(-c4nc5cc(C(F)(F)F)ccc5[nH]4)c3)c2)CC1,3.23,2.92,3.87

Compound,inhibition [1] [%],inhibition [2] [%],inhibition [3] [%]
Cc1cc(Cl)c(S(=O)(=O)NC(C)(C)C)cc1OCC(=O)NC1CCCCC1,-0.97,0.93,0.34
C[C@@H]([C@@H](CCCc1ccc(Cl)cc1)C(=O)N[C@H](C(=O)Nc1cccnc1)C(C)(C)C)N(O)C=O,1.13,0.19,1.52
COc1cc(Cc2cnc(N)nc2N)cc(OCC(C)(C)C(=O)O)c1OC,-1.6,-1.08,-0.23
Cc1cc(N2CCCC2)nc(Nc2ccc(NC(=O)c3cccc(F)c3)cc2)n1,33.5,14.7,16.2
Cc1cnc(NCCc2ccc(F)cc2)nc1N[C@@H](CC(C)C)C(=O)Nc1ccccc1,5.17,4.05,4.26
CC(ON1C(N)=NC(N)=NC1(C)C)c1ccccc1 (centres undefined),5.91,4.22,6.95
c1ccc(COc2ccc(Nc3ncnc4ccc(-c5ccc(CN6CCSCC6)o5)cc34)cc2)cc1,10.9,7.33,7.66
O=C(Nc1ccc(-c2nc3ccccc3[nH]2)cc1)c1ccc(S(=O)(=O)N2CCc3ccccc32)cc1,2.92,0.13,3.39
COc1ccc2ncc(F)c(CCN3CC(O)C(CNCc4ccccc4)C3)c2n1 (centres undefined),7.65,5.1,4.78
COc1ccc2nccc(N3CCN(CCNCc4ccc5c(n4)NC(=O)CS5)CC3)c2c1,1.43,0.73,0.44
CSc1c(CNCCCNc2cc(=O)c3ccccc3[nH]2)[nH]c2ccccc12,5.89,4.28,4.96
O=C(/C=C/c1ccc(Cl)c(Cl)c1)NCCCCCN1CCCC(CNC(=O)Nc2ccc(C(F)(F)F)cc2)C1 (centres undefined),4.18,3.11,1.39
CCNC(=O)Nc1ccc(-c2cccc(-c3nc4cccc(C)c4[nH]3)c2)cc1,5.51,5.35,3.12
O=C(Nc1cccc(CN2CCCN(CCc3ccccc3)CC2)c1)c1cc2ccccc2s1,-1.04,-1.82,1.52
CN(C)c1ccc(-c2csc(C(=O)NCC3CCN(Cc4ccc(C(C)(C)C)cc4)C3)c2)cc1 (centres undefined),-1.07,-1.85,-1.57
Nc1nc(N)c2c(Sc3ccc(F)cc3)cccc2n1,6.11,6.64,7.67
